Screening data: PubChem, several laboratories
Sampled rows, rich in hits. Any-hit rate of the full collection: about 1.4%.
APOBEC3A inh: human APOBEC3A DNA deaminase inhibition | recombinant A3A, FAM/TAMRA ssDNA deamination fluorescence | P31941 | hit rate 0.41% among 330,000 | inhibition, % at 20 µM | AID 493011;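 active means at least 40% inhibition at 20 µM here, with at most 30% in a related deaminase screen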
Target sequence (P31941 whole entry, looked up): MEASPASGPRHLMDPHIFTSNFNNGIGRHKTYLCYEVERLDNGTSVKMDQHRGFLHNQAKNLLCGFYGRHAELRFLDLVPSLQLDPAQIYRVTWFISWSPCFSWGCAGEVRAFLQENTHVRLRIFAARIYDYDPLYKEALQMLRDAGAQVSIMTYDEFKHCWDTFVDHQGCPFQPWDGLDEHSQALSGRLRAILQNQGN
A3G deaminase: APOBEC3G (human) deaminase inhibition | recombinant A3G, ssDNA deamination FAM/TAMRA fluorescence | AID 493012 | Q9HC16 | inhibition, % at 20 µM | hit rate 0.28% among 330,000;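 active means inhibition of at least 40% at 20 µM, with no more than 30% in the related APOBEC3A deaminase screen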
Target sequence (Q9HC16 whole entry, looked up): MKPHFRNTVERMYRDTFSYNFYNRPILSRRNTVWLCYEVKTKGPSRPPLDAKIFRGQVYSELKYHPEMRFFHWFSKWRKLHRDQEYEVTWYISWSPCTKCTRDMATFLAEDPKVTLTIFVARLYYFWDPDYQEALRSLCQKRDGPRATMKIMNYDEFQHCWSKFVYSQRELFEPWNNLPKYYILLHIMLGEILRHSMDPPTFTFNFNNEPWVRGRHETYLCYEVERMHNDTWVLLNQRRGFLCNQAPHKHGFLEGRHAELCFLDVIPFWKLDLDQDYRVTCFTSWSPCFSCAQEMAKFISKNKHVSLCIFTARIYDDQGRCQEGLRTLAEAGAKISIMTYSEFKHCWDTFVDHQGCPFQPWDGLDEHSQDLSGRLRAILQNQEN
GRK2 inh: inhibitors of human GRK2 displacing RNA aptamer; inhibition of aptamer binding, % at 10 µM; hit rate 0.59% among 330,000; bead flow cytometry, FAM-aptamer displacement from GRK2; AID 488847; P25098;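 active means inhibition of aptamer binding above 40%, roughly 3 SD of noise, on plates passing a quality check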;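 further: median bead fluorescence of bound FAM aptamer so fluorescent compounds give negative values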
VLA-4 inh: inhibition in a human VLA-4 binding assay. inhibition, % (about 7 µM as worked out from the volumes in the protocol). AID 2557. VLA-4 expressing cells, ligand binding flow cytometry. hit rate 0.2% among 330,000; in the data active means inhibition above about 50%
A3A conf: APOBEC3A (human) deaminase inhibition, confirmed | inhibition, % at 20 µM | shares compounds with APOBEC3A inh | hit rate 63% among 1,400 | recombinant A3A, ssDNA deaminase UDG fluorescence assay;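 active means inhibition reaching a set limit, 80% of the first screen's cutoff, at 20 µM in any replicate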
UDG A3A counter: counter-screen for APOBEC3A inhibitors: UDG; UDG counterscreen, FAM/TAMRA uracil oligo fluorescence; shares compounds with APOBEC3A inh; inhibition, % at 20 µM; 1,000 tested, under 10 active; call rule not given here
Numbers stand for hits; 0 = inactive; - = not tested or not shown.

SMILES	APOBEC3A inh	A3G deaminase	GRK2 inh	VLA-4 inh	A3A conf	UDG A3A counter
CC(=O)c1ccc(NC(=S)N(CCCN(C)C)Cc2ccccc2)cc1	0	0	0	0	-	-
Cc1[nH]c(=O)c(C#N)c(C)c1CCC(=O)NCc1ccc(Cl)cc1	71	0	0	0	0	0
Cn1c2ccccc2c2cc(/C=N/NC(=O)c3cc(O)cc(O)c3)ccc21	55	0	0	0	60	0
O=[N+]([O-])c1ccccc1/C=C/C=N/Nc1nc(N2CCCCC2)nc(N2CCCCC2)n1	78	0	0	0	81	0
COC(=O)c1ccccc1NC(=O)C1CC(=O)N(c2ccc(F)cc2)C1 (stereo not drawn)	0	0	0	0	-	-
CCOC(=O)c1c(CN2CCOCC2)n(-c2ccccc2)c2cc(Br)c(O)cc12	0	0	0	0	-	-
O=S(=O)(NNC(=S)Nc1ccc(S(=O)(=O)Nc2ncccn2)cc1)c1ccc(Br)cc1	0	0	0	0	-	-
COc1ccccc1C(=O)NNC(=O)c1ccccc1F	0	0	0	0	-	-
Cc1cc(F)ccc1NC(=O)C1CCCO1 (stereo not drawn)	57	0	0	0	0	0
CCOc1ccc(NC(=O)c2cc3ccccc3cc2OC)cc1	0	0	0	0	-	-
CC[n+]1ccc2cc(OC)c(OC)cc2c1Cc1ccc(OC)c(OC)c1	69	0	0	0	43	-
Nc1nc2c(s1)CCCCCCCCCC2	50	0	0	0	38	0
COc1ccc(NC(=O)CSc2nc3ccsc3c(=O)n2Cc2ccccn2)c(OC)c1	43	0	0	0	0	0
CCCNC(=O)c1cc(S(=O)(=O)N2CCCCC2)ccc1N1CCOCC1	0	0	0	0	-	-
CC(=O)Nc1ccc(Nc2nnc(-c3ccc(C)c(S(N)(=O)=O)c3)c3ccccc23)cc1	61	0	0	0	0	0
CSCC[C@H](NC(=O)c1cccc(S(=O)(=O)N2CCN(C)CC2)c1)c1nc2ccccc2[nH]1	0	0	0	0	-	-
Cc1nc2ccccc2c(=O)n1/N=C/c1ccc(O)cc1O	0	0	0	0	-	-
CCN(CC)c1ccc(/C=N/OCC(=O)Nc2cccc(C)c2)cc1	0	0	0	0	-	-
COC(=O)C(C)Oc1ccc(-c2nccc(-c3ccc(F)cc3)n2)cc1 (stereo not drawn)	0	0	0	0	-	-
COc1ccc2c(c1)sc(=N)n2C	44	0	0	0	0	-
CCn1c(=O)c(C(=O)CN2CCN(S(=O)(=O)c3ccccc3)CC2)c(N)n(Cc2ccccc2)c1=O	0	0	0	0	-	-
O=C(O)c1cc(-c2ccco2)nc2ccccc12	0	0	0	0	-	-
C/C=C/C(=O)N1CC2(CC(c3cccc(NC(=O)CC)c3)=NO2)C[C@H]1C(N)=O (stereo partly drawn)	0	0	0	0	-	-
Cc1cccc(NC(=O)CSCC(=O)Nc2cc(Cl)ccc2N2CCN(C)CC2)c1	51	0	0	0	0	-
Cc1cccc(C)c1NC(=O)CN(C)C(=O)c1cc(S(=O)(=O)N2CCOCC2)ccc1N1CCCC1	46	0	0	0	0	-
SMILES	APOBEC3A inh	A3G deaminase	GRK2 inh	VLA-4 inh	A3A conf	UDG A3A counter
COCc1c(C(=O)N2CCN(Cc3nc4ccccc4s3)CC2)oc2ccccc12	63.2	0	0	0	71.5	0
COc1cccc(-c2nnn(CC(C)=O)n2)c1	53	0	0	0	0	0
COCCNC(=O)/C(C#N)=C/c1cccs1	0	0	0	0	-	-
COc1ccccc1Oc1ccc(S(=O)(=O)N2CCCCC2)cc1NC(=O)CCNC(C)=O	58	0	0	0	0	-
Cc1cc(C)c(CSc2ncnc3nc[nH]c23)c(C)c1	53	0	0	0	0	-
Cc1ccc(CN2C(=O)N/C(=C\c3ccc(-c4ccc(C(=O)O)cc4C)o3)C2=O)cc1	53	0	0	0	32	0
CC(C)Oc1ccc(C(=O)Nc2c3c(nn2-c2ccccc2)CS(=O)(=O)C3)cc1	0	0	0	0	-	-
COc1cccc(NC(=O)N2CCCC(C(=O)NCc3ccc(F)cc3)C2)c1 (stereo not drawn)	0	0	0	0	-	-
CCNC(=O)COC(=O)c1cc(-c2ccco2)nc2ccccc12	53	0	0	0	34	0
CSc1ccc(S(=O)(=O)N2CCC(C(=O)NCC3CCCO3)CC2)cc1 (stereo not drawn)	63	0	0	0	56	0
Fc1ccc(-n2c(-c3ccco3)n[nH]c2=S)cc1	-	-	0	0	-	-
COc1ccc(/C=C/c2nc(-c3ccccc3O)n[nH]2)cc1OC	0	0	0	0	-	-
COC(=O)CC1COc2ccccc2N1C(=O)c1ccc(Cl)cc1 (stereo not drawn)	0	0	0	0	-	-
COc1ccc(-c2cc3c(=O)n(CC(=O)NCCCc4ccccc4)ncn3n2)cc1	0	0	0	0	-	-
O=C(CNCCO)N1N=C(c2cccs2)CC1c1cccs1 (stereo not drawn)	0	0	0	0	-	-
CCOC(=O)c1ccc2c(c1)N(CC)C(=O)c1ccccc1S2	52	0	0	0	72	0
CCC(=O)/C=C1/Sc2ccc(OC)cc2N1CCO	0	0	0	0	-	-
O=c1[nH]c2ccccc2nc1NCCN1CCOCC1	0	0	0	0	-	-
CC(=O)Nc1ccc(NC(=O)c2cccc(-c3cc4ccccc4oc3=O)c2)cc1	0	0	0	0	-	-
NCCNC(=O)Cc1cccc(NC(=O)Cc2ccc(Nc3ncnc4c3ncn4[C@@H]3O[C@H](CO)[C@@H](O)[C@H]3O)cc2)c1	0	0	0	0	-	-
C[N+]1(CC(=O)OCCCc2ccccc2)CCCCC1	48	0	0	0	83	0
COc1cc(C(=O)NCc2ccncc2)cc(OC)c1OC	0	0	0	0	-	-
COCCn1c(SCC(=O)Nc2ccc(F)cc2)nc2c([nH]c3ccccc32)c1=O	0	0	0	0	-	-
CCOC(=O)c1ccc(NC(=O)CSc2nc(C)cc(=O)[nH]2)cc1	45.8	0	0	0	66.3	0
CCOC(=O)N1CCN(c2ccc(C(=O)c3cccc(F)c3)cc2)CC1	45	0	0	0	0	0
SMILES	APOBEC3A inh	A3G deaminase	GRK2 inh	VLA-4 inh	A3A conf	UDG A3A counter
CCN(CC)CCNC(=O)C1CCC(=O)N1CCc1ccccc1 (stereo not drawn)	0	0	0	0	-	-
O=C(c1ccc(S(=O)(=O)N2CCCCCC2)cc1)N1CCN(c2ccccc2)CC1	0	0	0	0	-	-
CCOc1cc(N2CCOCC2)c(OCC)cc1NS(=O)(=O)c1ccc(Cl)s1	59.6	0	0	0	0	-
O=C(O)c1ccc(CSc2n[nH]c(-c3ccco3)n2)cc1	85	0	0	0	59	0
COc1ccc(N=Nc2cc(C)ccc2O)cc1	0	0	0	0	-	-
C[N+]1(CC(O)COCC2COc3ccccc3O2)CCOCC1 (stereo not drawn)	86	0	0	0	46	-
COc1cccc(NC(=O)CN(C)CC(=O)Nc2ccc(Cl)cc2[N+](=O)[O-])c1	0	0	0	0	-	-
C[N+](C)(C)CCN(Cc1ccc(Cl)cc1)c1ccccn1	58.2	0	0	0	67.8	0
N#Cc1ccc(CN2CCN(C(=O)Cn3nc(C(N)=O)c4ccccc4c3=O)CC2)cc1	58	0	0	0	0	-
